About 83,000 compounds went through this panel and 20% of them were active in at least one assay; those are over-represented in the sample as a whole.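 Compound tested at a single concentration for 48 hours in 96-well plates; a percent growth value below 10 was scored as active.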 Active and inactive are the calls of the source.
Test system: HL-60(TB) leukemia
Assay: NCI-60 one-dose screen, 48 h (100 = growth as untreated, 0 = no growth, -100 = all killed)
Conditions: 10 µM unless noted

Structure (SMILES) | growth
COc1ccc2c(c1OC)C(=O)O[C@H]2[C@H]1c2c(cc3c(c2OC)OCO3)CCN1C | 31.9% (inactive)
C=C(C)[C@@H]1CC[C@]2(C(=O)n3ccnc3)CC[C@]3(C)[C@H](CC[C@@H]4[C@@]5(C)CCCNC(C)(C)[C@@H]5CC[C@]43C)[C@@H]12 | -56.2% (active)
COc1cc(CN(c2ccc(Cl)cc2)C2OC(=O)c3ccccc32)cc(OC)c1OC (stereo not given) | 21.7% (inactive)
O=C1NN(c2ccccc2)C(c2cccnc2)=N/C1=C\c1cccnc1 | 104% (inactive)
COC(=O)/C=C1/SC(=Nc2ccc([N+](=O)[O-])cc2)N(CCc2c[nH]c3ccccc23)C1=O | 69.8% (inactive)
COc1ccccc1-c1ccc2c(N)c(C(=O)c3ccc4c(c3)OCO4)sc2n1 | 37% (inactive)
C#C[C@H]1CCCCCC1O (stereo not given in full) | 96.1% (inactive)
CCCN1C(=O)N(CCC)C2C1NN=c1s/c(=C3\C(=O)N(C(C)C)c4ccccc43)c(=O)n12 (stereo not given) | 0.788% (active)
NC(=O)CSc1nc(-c2ccc(F)cc2)cc(-c2ccco2)n1 | 108% (inactive)
O=[N+]([O-])c1ccc(NC(=S)N/N=C/c2cc3ccccc3n3nnnc23)cc1 | 27.4% (inactive)
O=c1c2cccc3c(Nc4c(F)cccc4F)ccc(c32)c2nc3ccccc3n12 | 85.9% (inactive)
COc1ccc(Nc2cc(C)nc(N3CCN(c4ccnc5cc(Cl)ccc45)CC3)n2)cc1 | 2.43% (active)
CN(C)c1nc2c([nH]1)c(=O)n(C)c(=O)n2C | 108% (inactive)
CCOC(=O)c1c(C)cc(=O)oc1C | 105% (inactive)
Brc1ccc(C2CC(c3cccc(Nc4ccncc4)c3)=NN2c2ccccc2)cc1 (stereo not given) | 56.9% (inactive)
Cc1c(-c2csc(-n3nc(C(F)(F)F)cc3C(F)(F)F)n2)no[n+]1[O-] | 97% (inactive)
CSc1nc(NCCO)c(C#N)c(-c2cccc([N+](=O)[O-])c2)n1 | 104% (inactive)
COc1ccc2nc3cc(Cl)ccc3c(NCCNCC(C)O)c2c1 (stereo not given) | 21.8% (inactive)
Cc1cc(/C=C2\SC(=Nc3ccccc3)N(C3CCCC3)C2=O)c(C)n1-c1ccc(Cl)cc1 | -27.3% (active)
CC1(C)Cc2c(Br)c(Br)c(Br)c(OCC(O)CN3CCOCC3)c2O1 (stereo not given) | -34.1% (active)

Structure (SMILES) | growth
COc1cccc(-c2nn(-c3ccccc3)cc2-c2ccnc(NCCNS(=O)(=O)c3ccc(C(F)(F)F)cc3)c2)c1 | -20.9% (active)
COC(=O)c1ccc(C(=Nc2ccc(N(C)C(=O)CN3CCN(C)CC3)cc2)c2c(O)[nH]c3ccc(C(=O)OC)cc23)cc1 | 14.4% (inactive)
O=C(Oc1ccc[nH]c1=O)c1cccc(Cl)c1 | 87.6% (inactive)
COc1cc(/C=N\NC(=O)CN2CCN(c3cc4c(cc3F)c(=O)c(C(=O)N/N=C/c3cc(OC)c(OC)c(OC)c3)cn4C3CC3)CC2)cc(OC)c1OC | -10.2% (active)
O=c1cc(-c2ccccc2)[nH]c(=S)[nH]1 | 104% (inactive)
COC1=C(OC)C(=O)C=CC1=O | 60.8% (inactive)
O=C(CCCCCCCn1cc(-c2cccnc2)nn1)Nc1ccccc1-c1ccccc1 | 45.7% (inactive)
O=C1N=C(c2c(-c3[nH]c(=O)c4ccc(Br)cc4c3O)c(O)c3ccccc3c2O)C(=O)c2cc(Br)ccc21 | 45.6% (inactive)
C=CCn1c(C)nc2ccc(Nc3nc(Nc4ccc(F)cc4)nc4ccccc34)cc21 | 51.6% (inactive)
O=C(COc1ccc(-c2nc3ccccc3[nH]2)cc1)N=Nc1c(O)[nH]c2ccccc12 | 103% (inactive)
Nc1ccc2ccc(NS(=O)(=O)N3CCCCC3)cc2c1 | 2.41% (active)
COC(=O)C(N)CSC(c1ccccc1)(c1ccccc1)c1ccccc1 (stereo not given) | -28.7% (active)
O=S(=O)(N=C1C(Cl)=C(Cl)C(=NS(=O)(=O)c2ccccc2)C(Cl)=C1Cl)c1ccccc1 | 48.5% (inactive)
CCCCCCN(CCCCCC)CCCNc1nccc2ccccc12 | -1.22% (active)
Cc1ccc(NC(=S)N2CCOCC2)cc1C | 103% (inactive)
COc1ccc(-c2nc3c(N)c(CO)cnc3s2)cc1 | 80.5% (inactive)
COc1ccc(NC(=O)c2ccc3c(c2)nc(-c2ccc(Cl)cc2)n3-c2cc(C(C)(C)C)[nH]n2)cc1 | 96.8% (inactive)
O=c1[nH]c(-c2ccccn2)nc2sc3c(c12)CCCCCC3 | 10.9% (inactive)
CC(=O)N[C@H](C(=O)N[C@@H](CCCNC(=N)N)C(=O)N[C@@H](CCCCN)C(=O)N[C@@H](CCCNC(=N)N)C(=O)NC(C(=O)N[C@@H](CC(C)C)C(=O)N[C@@H](CCCNC(=N)N)C(=O)N[C@@]1(C)CCC/C=C\CCC[C@@](C)(C(=O)N[C@@H](CCCNC(=N)N)C(=O)N[C@@H](CCC(=O)O)C(=O)N[C@@H](CC(C)C)C(=O)N[C@H](C(=O)N[C@@H](CCC(=O)O)C(N)=O)C(C)C)NC(=O)[C@H](CCC(N)=O)NC(=O)[C@H](CC(C)C)NC(=O)[C@H](CC(C)C)NC1=O)[C@@H](C)O)C(C)C (stereo not given in full) | -41% (active)
CC(C)C[C@H](NC(=O)[C@H](Cc1ccccc1)n1ccc(N2CCCCC2)cc1=O)B(O)O | 1.9% (active)

Reference: PubChem BioAssay (NCI)
